Data reported in PubChem BioAssay (NCATS).
Where “and” joins values, the source holds several entries; their conditions need not be identical. Equal entries are not always repeated. Inconclusive results are not listed. Calls of active or inactive are those of the source. Unless noted, the call rests on the fitted dose curve; in most records, active means well fitted curve in the direction sought with a large enough effect; inconclusive means small, poorly fitted or top-dose-only effect, or another doubt; inactive means no such curve, though single readings can be large; an effect the other way counts as inactive or inconclusive.

Columns and labels:
[1] = Cell Viability - MRC5 (AID 434; calls by dose curve;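 further: potency means the concentration at half of the fitted maximal effect; cells exposed to compound for 40 hours at 37 °C; potency reflects cytotoxicity seen as loss of intracellular ATP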); settings: MRC5 lung fibroblast viability, qHTS
Method in brief: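 ATP luminescence read-out (CellTiter-Glo, 20 min RT) after 40 hr, 37 °C compound exposure of 1500 MRC5 cells/well. Data normalized to DMSO (basal) and 100 uM tamoxifen (100% inhibition); AC50 from standard Hill equation.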

[2] = Cell Viability - HUV-EC-C (AID 542); settings: HUV-EC-C endothelial cell viability, qHTS; series mostly up to 92.2 µM;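 further: cells exposed to compound for 40 hours; on the % scale 0 is the no-effect control and ±100 the full control effect; nearly all actives have a fitted effect of over 35% in size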
Method in brief: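 CellTiter-Glo luminescence measured ATP loss in HUV-EC-C cells (1000/well) after 40 hr compound exposure at 37 °C, in complete culture medium. Concentration-response data were Hill-fitted to give AC50.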

[3] = Cellular Toxicity (caspase-3) HepG2 (AID 654); settings: HepG2 caspase-3 activation, luminescence; series mostly up to 92.2 µM;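 further: cells exposed to compound for 16 hours before reading; 0% = DMSO alone and 100% = caspase signal from 100 µM tamoxifen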
Method in brief: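 Caspase 3/7 activation is measured as a luminescence increase (aminoluciferin substrate) after 16 h compound exposure of human hepatocarcinoma HepG2 cells. AC50 values are Hill fits, scaled between DMSO baseline and 100 uM tamoxifen stimulation.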

[4] = Cellular Toxicity (caspase-3) HUV-EC-C (AID 656); settings: HUV-EC-C cells, caspase-3 activation (apoptosis); series mostly up to 92.2 µM
Method in brief: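 Concentration-dependent caspase 3/7 induction was assessed in HUV-EC-C cells exposed for 16 hours. Data scaled between DMSO and tamoxifen (100 uM) controls.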

[5] = Cellular Toxicity (caspase-3) MRC-5 (AID 659); settings: MRC-5 cells, luminescence, normalized: DMSO 0%, 10 µM staurosporine 100%; series mostly up to 91.7 µM
Method in brief: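 MRC-5 fibroblasts, 1500/well; 16 h cpd, 37 °C; Caspase-Glo 3/7, 1 h RT; lumi read. Norm: DMSO = 0%, 10 uM staurosporine = 100%. Hill-fit AC50 from qHTS conc-response.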

[6] = Cellular Toxicity (caspase-3) SK-N-SH (AID 661); settings: SK-N-SH caspase-3 activation, qHTS, DMSO as zero, staurosporine as full; series mostly up to 91.7 µM
Method in brief: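 Caspase 3/7 activation was read by luminogenic substrate cleavage after 16 hour treatment of SK-N-SH cells. Signal was scaled between DMSO and 10 uM staurosporine, and concentration-response data were fitted with the Hill equation for AC50.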

[7] = Cellular Toxicity (caspase-3) Hek293 (AID 664); settings: HEK293 caspase-3 activation, DMSO = 0%, 100 µM tamoxifen = 100%; at 92.2 µM (top of the series);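 further: cells exposed to compound for 16 h at 37 °C before readout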
Method in brief: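 Concentration-response qHTS: caspase 3/7 activation measured by luminescent aminoluciferin substrate cleavage after 16 h compound exposure of Hek 293 cells. AC50 from Hill equation, with DMSO as basal and 100 uM tamoxifen as 100%.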

[8] = Cellular Toxicity (caspase-3) N2a (AID 665); settings: N2a cells, luminescence, normalized: DMSO 0%, 10 µM staurosporine 100%; series mostly up to 92.2 µM;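 further: compound exposure lasted 16 h at 37 °C before readout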
Method in brief: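 Caspase-3/7 activation measured as luminescence from Caspase-Glo reagent (1 h, room temperature) after 16 h compound exposure of mouse N2a cells. AC50 values from Hill-equation concentration-response, scaled between DMSO and 10 uM staurosporine.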

[9] = Cellular Toxicity (caspase-3) NIH 3T3 (AID 666); settings: NIH 3T3 caspase-3 activation, apoptosis/toxicity, 0% DMSO, 100% is 100 µM tamoxifen; series mostly up to 92.2 µM;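 further: 0% = DMSO basal and 100% = 100 µM tamoxifen stimulation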
Method in brief: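 Caspase-Glo 3/7 luminescence reported caspase activation in 1000 NIH 3T3 cells/well after 16 h compound exposure at 37 C. DMSO set basal and 100 uM tamoxifen set 100% stimulation; concentration-response modeled with the Hill equation for AC50.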

[10] = Cellular Toxicity (caspase-3) Renal Proximal Tubule (AID 667); settings: renal proximal tubule cells, primary cells freshly taken from rat; Potency: caspase-3 activation; series mostly up to 91.7 µM;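 further: cells exposed to compound for 16 hours at 37 °C before detection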
Method in brief: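 Caspase-Glo 3/7 read-out, rat primary kidney proximal tubule cells. Compound exposure 16 h, 37 °C; detection after 1 h at RT. Activity scaled to DMSO and 10 uM staurosporine.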

[11] = MultiTox-Fluor Cytotoxicity Assay - LYMP1-001 - Dead Cells (AID 946); settings: LYMP1-001 lymphoblastoid cells, dead-cell protease fluorescence; series mostly up to 92.2 µM;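 further: 0% = DMSO and 100% = tetraoctylammonium bromide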
Method in brief: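 LYMP1-001 lymphoblastoid cells (2500/well) treated 16 h at 37 C. Dead-cell protease cleavage of bis-AAF-R110 read at Ex/Em 485/520. Normalized to DMSO and 15 uM tetraoctylammonium bromide; AC50 from Hill fits.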

[12] = MultiTox-Fluor Cytotoxicity Assay - LYMP1-003 - Dead Cells (AID 961); settings: LYMP1-003 lymphoblastoid cells, dead-cell protease fluorescence; series mostly up to 92.2 µM;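 further: 0% = DMSO and 100% = tetraoctylammonium bromide; nearly all actives have a fitted effect of over 70% in size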
Method in brief: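 LYMP1-003 human lymphoblastoid cells (2500/well) exposed to compound 16 h at 37 C in complete medium; dead-cell protease read with bis-AAF-R110 fluorescence (Ex/Em 485/520) after 60 min at room temperature. Normalized to DMSO and 15 uM tetraoctylammonium bromide; AC50 from Hill fit.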

[13] = MultiTox-Fluor Cytotoxicity Assay - LYMP1-003 - Live Cells (AID 962); settings: LYMP1-003 lymphoblastoid cells, MultiTox-Fluor live-cell protease fluorescence; series mostly up to 92.2 µM;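 further: 0% = DMSO only and full loss = 92 µM tetraoctylammonium bromide; cytotoxic hits lower the live-cell protease signal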
Method in brief: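 Live-cell protease activity (GF-AFC substrate, 405/510 nm, 60 min at room temperature) after 16 h, 37 C compound exposure of human lymphoblastoid LYMP1-003 cells; concentration-response fitted to the Hill equation for AC50.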

[14] = Cell Viability - LYMP1-003 - Assay at 24 hr (AID 963); settings: LYMP1-003 lymphoblastoid cell viability; series mostly up to 92.2 µM;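 further: plate controls were DMSO only for no effect and tetraoctylammonium bromide positive control for full effect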
Method in brief: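 Concentration-response qHTS: ATP loss measured by CellTiter-Glo luminescence after 24 h compound exposure at 37 C. Cells were LYMP1-003 human lymphoblastoid, 2500 per well. AC50 derived via standard Hill equation modeling.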

[15] = Cell Viability - LYMP1-002 - Assay at 24 hr (AID 993); settings: LYMP1-002 lymphoblastoid cells viability; series mostly up to 92.2 µM; further: on the % scale 0 is the no-effect control and ±100 the full control effect
Method in brief: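 qHTS cytotoxicity at 24 h: CellTiter-Glo ATP luminescence in lymphoblastoid line LYMP1-002 incubated with compound at 37 °C. Concentration-response modeled with the Hill equation for AC50; tetraoctylammonium bromide served as positive control.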

[16] = qHTS Assay for Identification of Small Molecule Inducers of Hypoxia Response (AID 2120; active means well fitted curve in the direction sought with a large enough effect in the signal ratio, with a control signal flat, not every such curve was filed as active; the % refers to the signal ratio; further: 0% is about no effect); settings: hypoxia response reporter cells, beta-lactamase ratio readout; series mostly up to 104 µM
Method in brief: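 Reporter induction read as the CCF4 blue/green (460nm/530nm) emission ratio after 2.5 h dye loading at room temperature. ME-180 HRE-beta-lactamase cells received titrated compounds for 17 h at 37 degrees Celsius; AC50 values derived.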

[17] = biological target: Peroxisome proliferator-activated receptor alpha (Homo sapiens) (UniProt Q07869); assay: qHTS assay for small molecule agonists of the peroxisome proliferator-activated receptor alpha (PPARalpha) signaling pathway (AID 651778); settings: PathHunter PPARalpha complementation, chemiluminescence, 6 h; max response: stronger effect = higher value; further: % of control where 0% means no effect
Sequence of Peroxisome proliferator-activated receptor alpha (Homo sapiens) (Q07869 whole entry, looked up, the tested form may be a part): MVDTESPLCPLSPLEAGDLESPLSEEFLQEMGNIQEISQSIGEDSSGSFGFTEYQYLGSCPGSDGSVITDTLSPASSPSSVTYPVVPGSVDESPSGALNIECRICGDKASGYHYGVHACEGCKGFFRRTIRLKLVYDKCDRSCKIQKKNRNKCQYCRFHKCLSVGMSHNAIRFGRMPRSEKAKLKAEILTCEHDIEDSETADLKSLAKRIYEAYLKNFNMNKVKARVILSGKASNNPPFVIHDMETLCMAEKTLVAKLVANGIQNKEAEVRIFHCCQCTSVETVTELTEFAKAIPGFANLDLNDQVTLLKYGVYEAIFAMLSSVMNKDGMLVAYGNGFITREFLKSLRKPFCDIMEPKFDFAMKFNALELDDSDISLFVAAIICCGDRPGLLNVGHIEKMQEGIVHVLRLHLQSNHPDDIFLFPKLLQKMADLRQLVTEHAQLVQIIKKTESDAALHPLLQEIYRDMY
Method in brief: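 Enzyme-fragment complementation assay in which ligand-bound PPARalpha translocates and forms an active enzyme that generates chemiluminescence. Cells were plated overnight, exposed to compound for 6 hr at 37 C, and then given detection reagent for 60 min at room temperature.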

[18] = qHTS assay for small molecule agonists of the antioxidant response element (ARE) signaling pathway measured by Nrf2-dependant transcriptional activity - cell viability counter screen (AID 720653; active means well fitted curve in the direction sought with a large enough effect in the repeat runs; an effect the other way counts as inactive or inconclusive; further: on the % scale 0 is the no-effect control and ±100 the full control effect); settings: ARE-bla HepG2 viability, CellTiter-Glo ATP luminescence, 16 h; max response: stronger effect = lower value
Method in brief: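 ARE-bla HepG2 cells treated with compounds for 16 h at 37C; this counter screen measures viability as intracellular ATP by CellTiter-Glo luminescence after 30 min at room temperature.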

[19] = qHTS assay for cell viability of HEK293 cells (AID 743288); settings: ATP luminescence (CellTiter-Glo), 18 h; max response: stronger effect = lower value; further: on the % scale 0 is the no-effect control and ±100 the full control effect; nearly all actives have a fitted effect of over 50% in size
Method in brief: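 HEK293, 18 h, 37 C, ATP luminescence. Cells at 2,000/well were allowed at least 5 h to settle before dosing; CellTiter-Glo developed 30 min at RT.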

[20] = qHTS assay for cell viability of the p53RE-bla HCT-116 cell line (AID 743292); settings: p53RE-bla HCT-116 viability, ATP luminescence, 16 h; series mostly up to 95 µM; further: on the % scale 0 is the no-effect control and ±100 the full control effect; nearly all actives have a fitted effect of over 55% in size
Method in brief: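 ATP-based luminescence, 16 h compound exposure at 37 C, p53RE-bla HCT-116 cells at 4,000/well.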

CC(=O)OC1CC(C)OC(C)O1 (stereo not given)
inactive: Potency [1] > 92 µM | Potency [2] | Potency [3] | Potency [4] | outcome [5] | outcome [6] | caspase-3 activation [7] 2.93% | outcome [8] | outcome [9] | Potency [10] | Potency [11] | Potency [12] | Potency [13] | Potency [14] | Potency [15] | Potency [16] | max response [17] -4.25% and 0.0018% | max response [18] 6.75% and -0.741% | max response [19] -1.36% and -5.57% | Potency [20]

O=c1[nH]ncc2ccccc12
inactive: Potency [1] > 92 µM | Potency [2] | Potency [3] | Potency [4] | outcome [5] | outcome [6] | caspase-3 activation [7] -1.83% | outcome [8] | outcome [9] | Potency [10] | Potency [11] | Potency [12] | Potency [13] | Potency [14] | Potency [15] | Potency [16] | max response [17] -3.48% | max response [18] 2.85% | max response [19] 0.756% | Potency [20]

CCCCC(CC)COCCCN (stereo not given)
inactive: Potency [1] > 92 µM | Potency [2] | Potency [3] | Potency [4] | outcome [5] | outcome [6] | caspase-3 activation [7] -1.34% | outcome [8] | outcome [9] | Potency [10] | Potency [11] | Potency [12] | Potency [13] | Potency [14] | Potency [15] | Potency [16] | max response [17] -9.53% | max response [18] -14.9% | max response [19] 10.2% | Potency [20]

c1ccc(COCc2ccccc2)cc1
inactive: Potency [1] > 92 µM | Potency [2] | Potency [3] | Potency [4] | outcome [5] | outcome [6] | caspase-3 activation [7] 2.76% | outcome [8] | outcome [9] | Potency [10] | Potency [11] | Potency [12] | Potency [13] | Potency [14] | Potency [15] | Potency [16] | max response [17] -3.88% | max response [18] 3.34% | max response [19] 0.589% | Potency [20]

O=[N+]([O-])c1ccc(F)cc1F
inactive: Potency [1] > 92 µM | Potency [2] | Potency [3] | Potency [4] | outcome [5] | outcome [6] | caspase-3 activation [7] -0.155% | outcome [8] | outcome [9] | Potency [10] | Potency [11] | Potency [12] | Potency [13] | Potency [14] | Potency [15] | Potency [16] | max response [17] -5.98% | max response [18] 13.3% | max response [19] 3.6% | Potency [20]

OCC(CO)(CBr)CBr
inactive: Potency [1] > 92 µM | Potency [2] | Potency [3] | Potency [4] | outcome [5] | outcome [6] | caspase-3 activation [7] -0.451% | outcome [8] | outcome [9] | Potency [10] | Potency [11] | Potency [12] | Potency [13] | Potency [14] | Potency [15] | Potency [16] | max response [17] -0.558% and -3.38% | max response [18] 9.25% and 7.51% | max response [19] -6.95% and -8.44% | Potency [20]
